# Results from publication PMC7862700, “An all-to-all approach to the identification of sequence-specific readers for epigenetic DNA modifications on cytosine”.
# Tests used:
# Test in all cases: DAPPL (digital affinity profiling via proximity ligation, sequencing); 10 mM Tris-HCl pH 7.5, 50 mM NaCl, 1 mM DTT, 4% glycerol, room temperature, 30 min; GST-TFs on glutathione beads, 16-mer random dsDNA library, 0.1% formaldehyde crosslink after washing; high values mean tight binding
# Details in all cases: protein: recombinant; tags: N-terminal GST; dsDNA, one strand shown
# FLI1 = target: T1, FLI1 (Homo sapiens, UniProt Q01543 1-452)
# T1 sequence: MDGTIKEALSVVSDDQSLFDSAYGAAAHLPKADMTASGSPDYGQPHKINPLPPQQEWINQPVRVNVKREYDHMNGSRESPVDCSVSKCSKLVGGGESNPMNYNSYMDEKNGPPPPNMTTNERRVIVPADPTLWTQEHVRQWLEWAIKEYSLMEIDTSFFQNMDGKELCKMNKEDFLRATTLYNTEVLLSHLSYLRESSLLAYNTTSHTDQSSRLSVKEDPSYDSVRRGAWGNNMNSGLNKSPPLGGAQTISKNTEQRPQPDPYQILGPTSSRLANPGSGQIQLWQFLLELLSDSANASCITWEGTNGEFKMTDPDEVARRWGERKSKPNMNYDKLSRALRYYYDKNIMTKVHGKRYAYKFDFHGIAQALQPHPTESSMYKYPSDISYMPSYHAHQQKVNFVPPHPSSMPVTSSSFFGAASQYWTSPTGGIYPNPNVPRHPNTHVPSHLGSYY
# How it was run: (§1)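 GST fusions of human transcription factors were expressed in yeast and captured with glutathione beads. Once given DNA barcodes and pooled alongside a tag-only sample, they were incubated for 30 min at room temperature with 200 nmole of a random double-stranded 16-mer DNA library in Tris/NaCl/DTT/glycerol buffer, then washed, crosslinked (0.1% formaldehyde), proximity-ligated, PCR-amplified and sequenced on an Illumina NextSeq500. The binding signal of each hexamer is its read frequency for a factor divided by its frequency for the tag-only sample.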
# ELK1 = target: T2, ELK1 (Homo sapiens, UniProt P19419 1-428)
# T2 sequence: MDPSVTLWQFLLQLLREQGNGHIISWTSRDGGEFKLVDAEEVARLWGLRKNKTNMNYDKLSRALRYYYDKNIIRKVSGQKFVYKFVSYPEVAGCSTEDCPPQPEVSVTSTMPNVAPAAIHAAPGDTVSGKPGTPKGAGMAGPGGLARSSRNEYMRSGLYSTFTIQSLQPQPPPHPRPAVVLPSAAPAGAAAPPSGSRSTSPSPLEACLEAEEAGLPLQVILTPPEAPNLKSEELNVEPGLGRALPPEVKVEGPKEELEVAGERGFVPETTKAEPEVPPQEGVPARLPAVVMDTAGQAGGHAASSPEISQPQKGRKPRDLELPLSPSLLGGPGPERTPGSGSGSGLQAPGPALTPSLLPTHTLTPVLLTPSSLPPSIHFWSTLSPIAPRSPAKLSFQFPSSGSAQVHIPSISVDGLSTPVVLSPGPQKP
# How it was run: as §1
# GABPA = target: T3, GABPA (Homo sapiens, UniProt Q06546 1-454)
# T3 sequence: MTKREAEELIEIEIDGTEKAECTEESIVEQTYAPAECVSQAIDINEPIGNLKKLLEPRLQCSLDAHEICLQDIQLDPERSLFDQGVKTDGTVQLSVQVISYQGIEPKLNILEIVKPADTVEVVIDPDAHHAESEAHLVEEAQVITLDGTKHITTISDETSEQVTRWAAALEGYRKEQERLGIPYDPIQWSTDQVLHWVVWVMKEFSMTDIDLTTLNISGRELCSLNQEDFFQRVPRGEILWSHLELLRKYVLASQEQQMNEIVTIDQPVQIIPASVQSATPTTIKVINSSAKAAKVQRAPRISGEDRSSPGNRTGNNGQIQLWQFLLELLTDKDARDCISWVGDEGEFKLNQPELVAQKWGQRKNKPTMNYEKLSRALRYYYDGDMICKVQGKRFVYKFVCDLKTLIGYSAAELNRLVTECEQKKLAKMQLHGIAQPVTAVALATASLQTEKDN
# How it was run: as §1
# ERG = target: T4, ERG (Homo sapiens, UniProt P11308 1-479)
# T4 sequence: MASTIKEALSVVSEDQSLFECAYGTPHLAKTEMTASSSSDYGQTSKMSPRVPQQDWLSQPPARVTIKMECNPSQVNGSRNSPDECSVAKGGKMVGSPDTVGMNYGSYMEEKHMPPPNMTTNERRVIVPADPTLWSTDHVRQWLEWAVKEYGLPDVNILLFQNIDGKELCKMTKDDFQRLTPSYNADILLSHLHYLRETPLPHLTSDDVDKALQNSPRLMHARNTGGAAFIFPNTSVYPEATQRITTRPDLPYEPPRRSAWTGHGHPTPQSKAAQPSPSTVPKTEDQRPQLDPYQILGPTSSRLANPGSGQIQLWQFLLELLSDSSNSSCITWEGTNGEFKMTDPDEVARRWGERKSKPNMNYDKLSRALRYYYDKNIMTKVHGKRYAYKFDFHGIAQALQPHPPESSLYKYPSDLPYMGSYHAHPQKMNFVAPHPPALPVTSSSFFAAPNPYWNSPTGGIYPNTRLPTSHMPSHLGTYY
# How it was run: as §1
# ELF1 = ELF1 (Homo sapiens, UniProt P32519 1-619)
# How it was run: as §1
# EHF = target: T5, EHF (Homo sapiens, UniProt Q9NZC4 1-300)
# T5 sequence: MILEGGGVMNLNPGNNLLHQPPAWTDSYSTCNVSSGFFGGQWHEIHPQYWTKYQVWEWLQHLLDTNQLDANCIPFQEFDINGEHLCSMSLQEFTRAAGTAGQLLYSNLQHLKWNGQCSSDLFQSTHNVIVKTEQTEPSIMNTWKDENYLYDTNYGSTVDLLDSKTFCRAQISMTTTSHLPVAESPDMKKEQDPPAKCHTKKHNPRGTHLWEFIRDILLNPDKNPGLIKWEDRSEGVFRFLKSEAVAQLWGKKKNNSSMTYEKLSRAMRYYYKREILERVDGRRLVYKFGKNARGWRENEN
# How it was run: as §1
# SPI1 = SPI1 (Homo sapiens, UniProt P17947 1-270)
# How it was run: as §1
# SPIB = SPIB (Homo sapiens, UniProt Q01892 1-262)
# How it was run: as §1
# ELK3 = target: T6, ELK3 (Homo sapiens, UniProt P41970 1-407)
# T6 sequence: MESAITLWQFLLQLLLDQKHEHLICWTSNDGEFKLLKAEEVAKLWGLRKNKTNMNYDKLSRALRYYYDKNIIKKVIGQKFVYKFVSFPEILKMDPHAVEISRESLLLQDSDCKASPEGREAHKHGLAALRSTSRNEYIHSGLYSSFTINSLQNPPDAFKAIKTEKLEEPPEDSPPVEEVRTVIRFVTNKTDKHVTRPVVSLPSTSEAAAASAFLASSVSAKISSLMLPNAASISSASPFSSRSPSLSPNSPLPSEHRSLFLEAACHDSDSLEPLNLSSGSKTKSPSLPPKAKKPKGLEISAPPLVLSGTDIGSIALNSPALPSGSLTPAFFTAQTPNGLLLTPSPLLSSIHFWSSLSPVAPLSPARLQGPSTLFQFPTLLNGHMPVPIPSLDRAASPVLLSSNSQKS
# How it was run: as §1
# Sequence of ELF1 (P32519 whole entry): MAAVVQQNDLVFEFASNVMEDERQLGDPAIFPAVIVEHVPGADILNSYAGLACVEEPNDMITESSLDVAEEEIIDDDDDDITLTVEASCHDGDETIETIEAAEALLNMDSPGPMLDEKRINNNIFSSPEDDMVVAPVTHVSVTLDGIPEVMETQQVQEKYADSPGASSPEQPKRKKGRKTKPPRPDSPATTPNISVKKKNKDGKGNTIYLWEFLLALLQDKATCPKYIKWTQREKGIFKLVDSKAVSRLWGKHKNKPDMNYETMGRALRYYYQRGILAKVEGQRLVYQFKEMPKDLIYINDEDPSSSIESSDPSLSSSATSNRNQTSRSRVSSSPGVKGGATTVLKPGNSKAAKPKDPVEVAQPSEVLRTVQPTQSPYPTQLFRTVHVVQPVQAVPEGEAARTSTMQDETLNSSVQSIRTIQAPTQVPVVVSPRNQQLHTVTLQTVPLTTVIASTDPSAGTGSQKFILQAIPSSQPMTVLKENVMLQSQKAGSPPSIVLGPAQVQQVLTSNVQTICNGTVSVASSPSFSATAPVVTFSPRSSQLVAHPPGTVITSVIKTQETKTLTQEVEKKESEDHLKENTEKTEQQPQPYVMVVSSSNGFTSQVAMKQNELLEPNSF
# Sequence of SPIB (Q01892 whole entry): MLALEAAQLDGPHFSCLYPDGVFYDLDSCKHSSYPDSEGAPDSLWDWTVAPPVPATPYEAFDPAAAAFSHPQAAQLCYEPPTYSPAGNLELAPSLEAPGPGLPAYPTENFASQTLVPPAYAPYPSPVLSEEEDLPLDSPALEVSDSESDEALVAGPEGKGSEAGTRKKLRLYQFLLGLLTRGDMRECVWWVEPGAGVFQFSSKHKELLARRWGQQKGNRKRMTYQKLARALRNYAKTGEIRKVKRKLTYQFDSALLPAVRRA
Sequence,binding signal (FLI1),binding signal (ELK1),binding signal (GABPA),binding signal (ERG),binding signal (ELF1),binding signal (EHF),binding signal (SPI1),binding signal (SPIB),binding signal (ELK3)
CGATAC,"1.19 fold enrichment (6-mer frequency, TF over GST control)","1.19 fold enrichment (6-mer frequency, TF over GST control)","1.27 fold enrichment (6-mer frequency, TF over GST control)","1.18 fold enrichment (6-mer frequency, TF over GST control)","1.19 fold enrichment (6-mer frequency, TF over GST control)","1.2 fold enrichment (6-mer frequency, TF over GST control)","1.15 fold enrichment (6-mer frequency, TF over GST control)","1.06 fold enrichment (6-mer frequency, TF over GST control)","1.14 fold enrichment (6-mer frequency, TF over GST control)"
CGCCGC,"1.35 fold enrichment (6-mer frequency, TF over GST control)","1.1 fold enrichment (6-mer frequency, TF over GST control)","1.19 fold enrichment (6-mer frequency, TF over GST control)","1.06 fold enrichment (6-mer frequency, TF over GST control)","1.14 fold enrichment (6-mer frequency, TF over GST control)","1.27 fold enrichment (6-mer frequency, TF over GST control)","1.11 fold enrichment (6-mer frequency, TF over GST control)","1.11 fold enrichment (6-mer frequency, TF over GST control)","1.32 fold enrichment (6-mer frequency, TF over GST control)"
AAGCAC,"1.14 fold enrichment (6-mer frequency, TF over GST control)","1.14 fold enrichment (6-mer frequency, TF over GST control)","1.15 fold enrichment (6-mer frequency, TF over GST control)","1.19 fold enrichment (6-mer frequency, TF over GST control)","1.18 fold enrichment (6-mer frequency, TF over GST control)","1.07 fold enrichment (6-mer frequency, TF over GST control)","1.18 fold enrichment (6-mer frequency, TF over GST control)","1.18 fold enrichment (6-mer frequency, TF over GST control)","1.31 fold enrichment (6-mer frequency, TF over GST control)"
TCCACC,"1.22 fold enrichment (6-mer frequency, TF over GST control)","1.18 fold enrichment (6-mer frequency, TF over GST control)","1.21 fold enrichment (6-mer frequency, TF over GST control)","1.19 fold enrichment (6-mer frequency, TF over GST control)","1.2 fold enrichment (6-mer frequency, TF over GST control)","1.28 fold enrichment (6-mer frequency, TF over GST control)","1.19 fold enrichment (6-mer frequency, TF over GST control)","1.3 fold enrichment (6-mer frequency, TF over GST control)","1.18 fold enrichment (6-mer frequency, TF over GST control)"
TTCTTG,"1.42 fold enrichment (6-mer frequency, TF over GST control)","1.46 fold enrichment (6-mer frequency, TF over GST control)","1.5 fold enrichment (6-mer frequency, TF over GST control)","1.38 fold enrichment (6-mer frequency, TF over GST control)","1.46 fold enrichment (6-mer frequency, TF over GST control)","1.56 fold enrichment (6-mer frequency, TF over GST control)","1.45 fold enrichment (6-mer frequency, TF over GST control)","1.39 fold enrichment (6-mer frequency, TF over GST control)","1.35 fold enrichment (6-mer frequency, TF over GST control)"
CGCTGC,"1.12 fold enrichment (6-mer frequency, TF over GST control)","1.04 fold enrichment (6-mer frequency, TF over GST control)","1.25 fold enrichment (6-mer frequency, TF over GST control)","1.22 fold enrichment (6-mer frequency, TF over GST control)","1.14 fold enrichment (6-mer frequency, TF over GST control)","1.28 fold enrichment (6-mer frequency, TF over GST control)","1.07 fold enrichment (6-mer frequency, TF over GST control)","1.22 fold enrichment (6-mer frequency, TF over GST control)","1.16 fold enrichment (6-mer frequency, TF over GST control)"
ACGTTA,"1.11 fold enrichment (6-mer frequency, TF over GST control)","1.14 fold enrichment (6-mer frequency, TF over GST control)","1.11 fold enrichment (6-mer frequency, TF over GST control)","1.21 fold enrichment (6-mer frequency, TF over GST control)","1.19 fold enrichment (6-mer frequency, TF over GST control)","1.11 fold enrichment (6-mer frequency, TF over GST control)","1.19 fold enrichment (6-mer frequency, TF over GST control)","1.06 fold enrichment (6-mer frequency, TF over GST control)","1.3 fold enrichment (6-mer frequency, TF over GST control)"
TAATGG,"1.26 fold enrichment (6-mer frequency, TF over GST control)","1.35 fold enrichment (6-mer frequency, TF over GST control)","1.24 fold enrichment (6-mer frequency, TF over GST control)","1.22 fold enrichment (6-mer frequency, TF over GST control)","1.32 fold enrichment (6-mer frequency, TF over GST control)","1.25 fold enrichment (6-mer frequency, TF over GST control)","1.28 fold enrichment (6-mer frequency, TF over GST control)","1.37 fold enrichment (6-mer frequency, TF over GST control)","1.31 fold enrichment (6-mer frequency, TF over GST control)"
